Assay outcomes: PubChem, several laboratories
PostGolgi yeast: growth inhibition of a yeast mutant, post-Golgi transport screen | post-Golgi transport phenotypic cell assay | inhibition, % at 10 µM | actives 0.9% (n = 98,000) | AID 739;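 note: yeast cells grown in 1536-well plates; yeast grown about 18 h at 30C before absorbance read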
sEH inh: inhibitors of human soluble epoxide hydrolase; P34913; recombinant human sEH enzymatic activity assay; AID 707; inhibition, % at 2 µM; actives 0.34% (n = 91,000); in the data active = inhibition above about 80%
Target sequence (P34913 whole entry, looked up): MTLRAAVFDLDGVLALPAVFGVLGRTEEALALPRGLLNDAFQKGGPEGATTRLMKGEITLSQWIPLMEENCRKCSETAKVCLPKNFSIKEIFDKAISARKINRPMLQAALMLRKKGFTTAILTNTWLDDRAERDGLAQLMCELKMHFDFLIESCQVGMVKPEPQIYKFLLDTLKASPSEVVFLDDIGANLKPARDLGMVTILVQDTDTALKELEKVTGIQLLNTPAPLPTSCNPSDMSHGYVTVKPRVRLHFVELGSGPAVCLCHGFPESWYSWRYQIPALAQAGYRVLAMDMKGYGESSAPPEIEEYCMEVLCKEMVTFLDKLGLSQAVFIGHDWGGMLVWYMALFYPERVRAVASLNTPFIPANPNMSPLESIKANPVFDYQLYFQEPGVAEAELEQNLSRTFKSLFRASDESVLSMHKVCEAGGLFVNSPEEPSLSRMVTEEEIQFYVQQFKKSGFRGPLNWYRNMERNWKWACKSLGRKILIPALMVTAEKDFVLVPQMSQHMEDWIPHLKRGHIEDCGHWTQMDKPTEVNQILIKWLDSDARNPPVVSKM
sEH act: increases human soluble epoxide hydrolase activity; purified human sEH enzymatic activity, activator screen; P34913; AID 717; activation, % at 2 µM; actives 0.04% (n = 91,000); in the data active = activation above about 37%
PostGolgi ctrl: yeast control strain growth, post-Golgi counter-screen; efflux-deficient yeast background strain, growth absorbance A615, 16 h; inhibition, % at 10 µM; actives 5% (n = 98,000); AID 738
Cav3 T inh: human Cav3.2 channel inhibition, primary screen; Cav3.2-expressing cells, Fluo-4 calcium fluorescence FDSS; hits give low values; B-score at 10 µM; actives 4% (n = 100,000); AID 449739;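 active = single-dose well whose peak fluorescence ratio is a statistical outlier from its plate by either plate-standardised score or position-corrected B-score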
A number is an active result; . = inactive; / = no result shown. Compounds with a hit are over-represented: about 7.8% of the library has one in this group of screens. Cut-off read from the data, not from the text of the source, unless noted: active = inhibition above about 30%; inactive = the rest.

SMILES	PostGolgi yeast	sEH inh	sEH act	PostGolgi ctrl	Cav3 T inh
Cc1ccccc1OCc1nnc2c3cnn(C)c3ncn12	.	/	/	34	.
O=C1C2C(c3ccccc3)C=CC(c3ccccc3)C2C(=O)N1c1ccncc1 (centres undefined)	.	.	.	34	.
Cc1noc(C)c1CSc1nc2ccccc2c(=O)n1-c1ccc(F)cc1F	.	/	/	55	/
CC(C)N1C(=O)/C(=C/c2nc3ccccc3c(=O)n2-c2ccccc2)c2ccccc21	.	.	.	31	.
COc1cc(C2CC(=O)c3c([nH]c(C(=O)OCCOC(C)C)c3C)C2)cc(OC)c1OC (centres undefined)	.	.	.	.	-4.68
O=C(NCCN1C(=O)C2C3C=CC(C3)C2C1=O)Nc1ccc(Br)cc1 (centres undefined)	.	/	/	.	.
C#CCCOC(=O)N1C2=NC(C(=O)OC)=C(C(=O)OC)[C@@H]3N(C)c4ccccc4[C@]23C[C@H]1CO	/	/	/	/	.
O=c1cc(CSc2ccc(S(=O)(=O)N3CCCCC3)cn2)nc2sccn12	79	.	.	73	.
O=C(Nc1ccc2c(c1)CCC2)c1cccc(S(=O)(=O)N2CCN(c3ccccc3)CC2)c1	.	.	.	.	-5.7
Cc1cc(C)cc(NC(=S)N2CCC(c3nc4ccccc4s3)CC2)c1	.	.	.	.	.
O=C(CN1CCCCC1)N1CCCc2ccccc21	.	.	.	.	.
CC(c1nnc(SCC(=O)c2c(N)n(C)c(=O)n(C)c2=O)n1-c1ccc(Cl)cc1)N(C)C (centres undefined)	.	.	.	37.4	.
Cc1cc(OCc2nn[nH]n2)c2c(C)c(Cc3ccccc3)c(=O)oc2c1	.	.	.	32	.
Cc1ccc2c(c1)N(C(=O)c1ccco1)C(C)(C)c1ssc(=S)c1-2	.	.	.	.	.
COCCN1C(=O)c2ccccc2C(C(=O)N2CCN(c3ccccn3)CC2)C1c1ccc(F)cc1 (centres undefined)	.	.	.	.	.
COc1ccccc1CN(Cc1nc2ccccc2c(=O)[nH]1)C(=O)Nc1ccccc1C	.	.	.	.	-5.9
O=C(CSc1nc2ccccc2[nH]1)Nc1cc(C(F)(F)F)ccc1N1CCOCC1	.	.	.	.	-6.9
Cc1ccc(S(=O)(=O)NC(=O)Nc2c(C)n(C)n(-c3ccccc3)c2=O)cc1	.	.	.	.	.
Cc1nc2c(C(=O)NCCC(C)C)c[nH]n2c(=O)c1Cc1ccccc1F	.	.	.	.	-5.2
O=C(c1cccc(C(=O)N2CCN(c3ncccn3)CC2)c1)N1CCN(c2ncccn2)CC1	.	.	.	.	/
O=C(CSc1ccc2nnc(-c3ccccn3)n2n1)N1CCN(c2ccccc2)CC1	.	.	.	.	.
Cc1cc(C)n(-c2nc3ccccc3n3cnnc23)n1	.	.	.	.	.
COc1ccc(CC(=O)Nc2cccc(C(=O)O)c2C)cc1	.	.	.	34	.
CCn1c(SCC(=O)c2cc(OC)ccc2OC)nnc1C1CC1	/	.	.	/	.
O=C(Cc1ccccc1)NCC1CCCO1 (centres undefined)	.	.	.	.	.
SMILES	PostGolgi yeast	sEH inh	sEH act	PostGolgi ctrl	Cav3 T inh
Clc1ccc(OCCN2CCCCC2)c(Cl)c1	.	.	.	.	.
O=C(N/N=C/c1ccc2c(c1)OCO2)C1COc2ccccc2O1 (centres undefined)	.	.	.	.	.
CN(C)c1nc(NCc2ccccc2)nc(N/N=C/c2ccc(Cl)cc2Cl)n1	.	.	.	.	.
CC(Cc1ccccc1)NC(=O)CSc1nc2nc3c(cc2c(=O)n1-c1ccccc1)COC(C)(C)C3 (centres undefined)	.	.	.	.	.
CC(=O)c1cnc2nc(C)nn2c1C	32	.	.	.	.
O=c1c2ccccc2ncn1CCCSc1ccc(Cl)cc1	.	.	.	42	.
CCCN=C(C)c1c(-c2ccccc2)[nH]n(-c2nc3ccccc3s2)c1=O	.	.	.	31.9	.
CCCCNC(=O)COC(=O)c1cc2c(C)nn(-c3ccccc3)c2s1	.	/	/	.	.
O=C(c1cccs1)N1CCCC(c2ccccc2)C1 (centres undefined)	.	.	.	37	.
Cc1cc2c(=O)n(Cc3ccco3)c(SCC(=O)N3CCCc4ccccc43)nc2s1	.	.	.	32	.
C=CCCCN(Cc1ccccc1)S(=O)(=O)c1ccccc1Br	/	/	/	/	-3.7
CCCCCCN(C(=O)CCCCCN1C(=O)NC(c2ccc(-c3ccccc3)cc2)C(C(=O)OCc2ccccc2)=C1C)C(C(=O)NCCCC)c1ccc(O)c(C(=O)OC)c1 (centres undefined)	/	/	/	/	.
CCOc1ccccc1N1CCN(C(=O)Nc2cccc(Cl)c2)CC1	.	.	.	.	-6.1
Cc1ccc2[nH]c(C)c(/C=N/Nc3nc4ccccc4s3)c2c1	49	.	.	69	.
CSc1nc(SCC(N)=O)c2c3c(sc2n1)CN(C)CC3	.	.	.	.	4.1
CC(C)C(C(=O)NCC1CCCO1)N(Cc1ccco1)C(=O)CNS(=O)(=O)c1ccc(F)cc1 (centres undefined)	.	.	.	.	.
CCc1ccc(NC(=O)N(C2CCCCC2)C(C)c2cccnc2)cc1 (centres undefined)	107	.	.	95	.
Cc1scc(C(=O)N/N=C/c2ccc(OC(C)C)cc2)c1C	.	.	.	.	.
Cc1[nH]c2ccccc2c1Cc1nnc(SCCC#N)o1	/	.	.	/	.
CCOC(=O)/C(C#N)=C\c1ccc(CC)s1	.	.	.	.	.
O=C(CSC(=S)N1CCOCC1)Nc1nc(-c2ccccc2)c(-c2ccccc2)o1	.	.	.	35	.
COCCOc1ccc(C(F)(F)F)cc1Nc1nc2ccccc2o1	.	/	/	54	.
CCOc1ccc(C2CC(c3cccc(OC)c3OC)n3nnnc3N2)cc1Cl (centres undefined)	.	/	/	.	-4.13
CC(C)CCNC(=O)c1onc(CSc2ccccn2)c1C(=O)NCCC(C)C	/	/	/	/	.
COc1ccc(C(=O)N=c2sc3c(C)ccc(OC)c3n2C)cc1	.	/	/	.	.
SMILES	PostGolgi yeast	sEH inh	sEH act	PostGolgi ctrl	Cav3 T inh
Cc1nc2ccccc2cc1OCc1ccccc1	.	.	.	.	/
O=C(COC(=O)c1cc[n+]([O-])cc1)NCC12CC3CC(CC(C3)C1)C2	.	.	.	.	.
Cc1cc(C(=O)N/N=C/c2cccc([N+](=O)[O-])c2)c(C)o1	.	.	.	.	.
CCC(C)[C@H](NC(=O)NC1CCN(Cc2ccccc2)CC1)C(=O)OC (some centres undefined)	.	.	.	.	.
CCc1ccc2[nH]c(=O)c(CN(Cc3ccc4c(c3)OCO4)C(=O)c3ccco3)cc2c1	.	.	.	.	-3.29
CCCCOc1cccc(/C=N/NC(=O)c2csc(C)c2C)c1	.	82.1	.	.	.
COc1ccc(/C=N/NC(=O)c2nc(-c3ccccc3)cc(-c3ccccc3)n2)cc1OC	.	.	.	32	.
CCN(CC)C(=O)N1c2ccccc2C=Cc2ccccc21	.	.	.	.	-8.58
Cc1cc2c3nonc3ccc2n1-c1ccccc1	.	.	.	35	.
